Rows were chosen to be rich in hits. Some 6.1% of all compounds tested hit in one or more screens of this group.
D1 agonist: agonists of human D1 dopamine receptor. P21728. activation, % at 2 µM. HEK293 T-REx D1 cells, calcium flux, agonist mode. AID 504660. 1% of 360,000 active; in the data active = activation above about 30%
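Agonism was scored from calcium flux recorded over 180 s (1 read/s) after pintool compound addition, following a 10-cycle baseline. Cells were inducible force-coupled HEK293 TREx D1, plated overnight at 30 C and loaded with no-wash calcium dye.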
D1 potentiator: potentiators of human D1 dopamine receptor. P21728. HEK293 TREx D1 cells, calcium flux, dopamine EC20 potentiation. potentiation, % at 10 µM. 0.036% of 360,000 active; in the data active = potentiation above about 30%
D1 antag: human D1 dopamine receptor antagonism | HEK293 TREx D1 cells, calcium flux, dopamine EC80; active compounds read low | activity change, negative = inhibition, % at 10 µM | P21728 | AID 504652 | 3.2% of 360,000 active; in the data active = activity change below about -30%
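Cells carrying a force-coupled, tetracycline-inducible human D1 receptor report calcium flux. Each well gets a 10 s baseline, compound with 180 s monitoring, then an EC80 dopamine stimulus with a second 180 s kinetic read.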
DRD3 antagonist: antagonists of human D3 dopamine receptor; P35462; D3R cells, DiscoveRx beta-arrestin luminescence, antagonist mode; active compounds read low; max response, negative = inhibition, %; 2.5% of 360,000 active; AID 652054; in the data active = max response below about -50%; inconclusive = no clear call, values can overlap the other calls
Target sequence (P35462 whole entry, looked up): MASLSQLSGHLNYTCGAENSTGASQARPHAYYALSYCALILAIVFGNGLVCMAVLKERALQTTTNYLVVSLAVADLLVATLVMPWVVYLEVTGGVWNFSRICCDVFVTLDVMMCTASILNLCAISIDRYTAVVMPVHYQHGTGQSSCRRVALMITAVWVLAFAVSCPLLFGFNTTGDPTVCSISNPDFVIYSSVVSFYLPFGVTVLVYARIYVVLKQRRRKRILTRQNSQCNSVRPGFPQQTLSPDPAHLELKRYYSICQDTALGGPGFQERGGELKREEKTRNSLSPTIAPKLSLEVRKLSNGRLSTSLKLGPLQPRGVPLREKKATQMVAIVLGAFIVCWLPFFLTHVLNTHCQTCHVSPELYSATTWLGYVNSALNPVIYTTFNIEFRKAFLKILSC
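Cells expressing the human receptor were seeded at 1500 cells/well, incubated overnight at 37 degrees C in 5% CO2, then exposed to library compounds with dopamine controls for 90 minutes at 37 degrees C before luminescent detection.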
D3 ag: agonists of human D3 dopamine receptor; P35462; D3R DiscoveRx beta-arrestin cells, luminescence, 90 min; max activation, %; 0.58% of 410,000 active; in the data active = max activation above about 30%
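Agonist mode: compounds and dopamine controls were applied to plated cells for 90 min at 37 degrees C after an overnight attachment at 1500 cells/well. Luminescent read-out followed 30 - 60 minutes at room temperature with DiscoveRx detection reagent.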
Large screens that a line does not name were inactive; ! = not confirmed by another sample.

COc1cc(C(=O)Nc2nonc2-c2ccc(Cl)cc2)cc(OC)c1OC	D1 agonist 30 (no result: DRD3 antagonist)
Oc1ccc(Cl)cc1CNCc1ccc(F)c(F)c1	none
O=[N+]([O-])c1ccc(N2CCN(Cc3cccc([N+](=O)[O-])c3)CC2)cc1	D1 antag -40
COc1ccc(Nc2nc(NCc3ccco3)nc(N/N=C/c3ccccc3)n2)cc1	DRD3 antagonist -51
COc1ccc(N2CCN(CCCNC(=O)c3nnc(Cc4ccc(F)cc4)o3)CC2)cc1	none (no result: DRD3 antagonist)
CN(CC(=O)Nc1ccc(Cl)cc1)C(=O)C1=COCCO1	none
COCCn1c(SCC(=O)N2CCN(c3ccccc3)CC2)nc2c(c1=O)SC(C)C2 (stereo unspecified)	D1 antag -35
N#Cc1c(SCC(=O)Nc2ccccc2C(F)(F)F)sc2c(O)cc(=O)[nH]c12	D1 antag -33
Cn1c(NCCCN2CCOCC2)nc2c1c(=O)n(Cc1ccc(Cl)cc1)c(=O)n2C	none
COc1ccccc1-c1nc2ccccc2nc1-c1ccccc1OC	none
CC(C)c1ccc(-c2noc(SCC(=O)N3CCCCC3)n2)cc1	none (no result: DRD3 antagonist)
O=C(COC(=O)C12CC3CC(CC(O)(C3)C1)C2)NCCc1ccc(Cl)cc1	D1 antag -40
CC(C)n1c(S(=O)(=O)O)nc2ccccc21	D1 antag -34
Cc1cc(CNC(=O)c2cc(COc3ccc(F)c(F)c3)on2)nn1C	none
CC[C@@]12C(=O)N(c3ccc(OC)cc3)C(=O)N1[C@H](c1cccc(C)c1)[C@@H]1C(=O)N(Cc3ccccc3)C(=O)[C@@H]12	D3 ag 45
COc1ccc(/C=C(/C(=O)c2ccc(Cl)cc2Cl)n2cncn2)cc1	none
CCOC(=O)C1CCN(C(=O)Cn2c(=O)oc3cc(S(=O)(=O)N4CCC(C)CC4)ccc32)CC1	D1 antag -39 (no result: DRD3 antagonist)
CC(C)(C)c1ccccc1OCCOCCSc1ncccn1	none
C=C[C@@H]1c2cc(C)ccc2N(S(=O)(=O)c2ccc(C)cc2)[C@H](c2ccccc2C(F)(F)F)C1(C#N)C#N	D1 antag -35
Cc1nc(N2CCc3ccccc3C2)[nH]c(=O)c1Cc1ccccc1	D1 antag -44.4
COc1ccc(OCc2ccc(C(=O)NN)cc2)cc1	D1 antag -42
CCOc1ccc2nc(NC(=O)CS(=O)(=O)c3ccc(C)cc3)sc2c1	D3 ag 38
O=C(CSc1nc2ccccc2c(=O)n1-c1ccccc1F)Nc1ccc2c(c1)CCC2	none
Cc1ccc(-c2c(C(=O)N/N=C/c3ccco3)nnn2-c2nonc2N)cc1	D1 agonist 94
O=C(NCCOCCn1c(=O)oc2ccccc21)Nc1ccc(Cl)cc1	none (no result: DRD3 antagonist)
N#Cc1cn(CC(=O)N2CCCC2)c2ccccc12	none
Cc1cccc(N2C(=O)CSC23C(=O)N(CC(=O)Nc2cccc(Cl)c2)c2ccccc23)c1 (stereo unspecified)	D3 ag 32 (no result: DRD3 antagonist)
N#C/C(=C\c1ccc(-c2ccc(Br)cc2)o1)C(=O)NCCc1c[nH]c2ccccc12	D1 antag -34
CCN(CC)C(=O)c1sc2c(c1C)c(=O)n(Cc1ccccc1)c(=O)n2Cc1c(C)cc(C)cc1C	none (no result: DRD3 antagonist)
CCCN1C(=O)/C(=C/c2ccc(N3CCOCC3)cc2)NC1=S	D1 agonist 132
CCOc1cc(/C=N/NC(N)=S)cc(Br)c1OCc1ccccc1C	none
COc1ccc(CC(=O)N2CCc3c([nH]c4ccccc34)C2c2ccc(SC)cc2)cc1 (stereo unspecified)	D1 antag -40 (no result: DRD3 antagonist)
O=c1oc2ccccc2c(Nc2ccc3ccccc3c2)c1[N+](=O)[O-]	DRD3 antagonist -86
COC(=O)COc1ccc(S(=O)(=O)Nc2ccccc2SC)cc1	none
COc1cccc(OC)c1OCCCCCCN1CCN(C)CC1	none
COc1cccc(/C=C/C(=C2/C(=O)N(c3ccccc3)N=C2C)c2ccccc2)c1OC	none
CCOC(=O)C1CCN(C(=O)Cn2c(-c3cccs3)cc3cc(Cl)ccc32)CC1	none (no result: DRD3 antagonist)
CC1(C)NC(=O)N(c2ccc([N+](=O)[O-])c(C(F)(F)F)c2)C1=O	D3 ag 36.4!
O=C(CN1CCN(c2ccccn2)CC1)N1CC(O)CO1 (stereo unspecified)	none
Cc1c(C(=O)NC2CCN(Cc3ccccc3)C2)oc2c(Cl)cccc12 (stereo unspecified)	DRD3 antagonist -100
COc1ccc(/C=N/Nc2ncnc3c2[nH]c2ccccc23)c(OC)c1OC	none
O=S(=O)(c1ccc2[nH]ccc2c1)N1CCCCCC1	D1 antag -30
O=S(=O)(N/N=C/c1ccc(OC2CSC2)cc1)c1ccccc1	D1 agonist 47
O=C(N/N=C\c1c(O)ccc2ccccc12)c1cncc(Br)c1	D1 agonist 314
COc1cccc2cc(-c3ccccc3)c(=O)oc12	D1 antag -31
Cc1cc(C)c([N+](=O)[O-])cc1NC(=O)CCSc1ccccc1Cl	D1 antag -35
CCCSC1=NC2(CCN(C(=O)NC3CCCCC3)CC2)N=C1c1ccc(OC)cc1	none (no result: DRD3 antagonist)
O=C(C[n+]1ccc2ccccc2c1)Nc1cc(C(F)(F)F)ccc1Cl	DRD3 antagonist -68.0
CCCCCCNCc1cccc(Br)c1	DRD3 antagonist -81
CCCCS/C(N)=N/N=C/c1ccccc1O	DRD3 antagonist -50
Cc1cc2c(s1)c1cnn(Cc3ccc(SC(F)(F)F)cc3)c(=O)c1n2C	none (no result: DRD3 antagonist, D3 ag)
O=C(NNC(=S)Nc1ccccc1C(F)(F)F)C1CC1	D1 antag -37
COc1ccc(Cl)cc1NC(=O)Cn1cnc2c1c(=O)n(C)c(=O)n2C	none (no result: DRD3 antagonist)
CCc1ccc(CNC(=O)C2CCCN(c3nnc(C)c4c(C)n(-c5ccc(OC)cc5)nc34)C2)cc1 (stereo unspecified)	D3 ag 31 (no result: DRD3 antagonist)
COc1cc(/C=C/C(=O)c2ccc3c(c2)OCO3)cc(Cl)c1O	D1 agonist 246 (no result: D1 potentiator)
COc1ccc(NC(=O)c2c(N)c(C(=O)c3ccc(OC)cc3)n3ccccc23)cc1	none (no result: DRD3 antagonist)
Cn1cccc1/C=C1/SC(=S)N(CC(=O)O)C1=O	DRD3 antagonist inconclusive
Cc1ccc2c(C(=O)CN3CCSCC3)c(C)[nH]c2c1	D1 antag -44.1
O=C(C[n+]1cccc(CNC(=O)c2ccc(OC(F)F)cc2)c1)Nc1ccccc1Cl	D1 antag -32
CCN(C(=O)C1CCCN(S(=O)(=O)c2c(C)noc2/C=C/N(C)C)C1)c1cccc(C)c1 (stereo unspecified)	none (no result: DRD3 antagonist)
CCN(CC)C(=O)c1n[nH]c(=O)c2ccccc12	DRD3 antagonist -96

Compound activity (PubChem)
